GIRK2 act = GIRK2 channel activators by thallium flux; 34,000 tested, under 10 active; HEK293 GIRK2/NPY4 cells, thallium flux fluorescence; P48051; activation (% efficacy), % for hits at 37.5 µM; AID 1259324;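 active = primary screen hit, no activity in plain HEK293 cells, and in GIRK2-only cells above 5% efficacy rising with concentration; inactive = the rest, including fluorescent compounds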;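 also: efficacy is normalized control-subtracted fluorescence 15 s after thallium addition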
GluA2 TARP mod = modulators of AMPA receptor GluA2-stargazin complexes; O88602+P19491; HEK293 GluA2+stargazin, membrane potential dye (FDSS), glutamate EC50; hits were called plate by plate, in both directions; calls only at 30 µM; actives 3.5% (n = 40,000);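 active = any of four per-well response measures lying three or more SD from its plate-wide compound average, in either direction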
Calls only. The entries come from a sample that favours hits as a whole.

What do the screens show for `CS(=O)(=O)c1ccc(CC(=O)Nc2ccc(O)c(-c3nc4ccccc4s3)c2)cc1`?
GluA2 TARP mod: inactive

How did CCCC(=O)Nc1ccc(S(=O)(=O)N2CCN(c3ccc4nnc(C)n4n3)CC2)cc1 do in these assays?
GIRK2 act: inactive; GluA2 TARP mod: active

Results for COc1ccc(SCCC(=O)Nc2nnc(-c3ccc(OC)cc3)o2)cc1 ?
GIRK2 act: inactive; GluA2 TARP mod: inactive

How did CCOc1ccccc1-c1nc(Cn2ccn3nc(-c4ccc(OC)cc4)cc3c2=O)c(C)o1 do in these assays?
GIRK2 act: inactive; GluA2 TARP mod: inactive

How did Cc1cc(-c2nnc(NC(=O)c3ccc(S(=O)(=O)N(C)C)cc3)o2)nn1C do in these assays?
GIRK2 act: inactive; GluA2 TARP mod: active

What do the screens show for `COc1ccccc1-c1nnc(NC(=O)Cc2ccc(SC)cc2)o1`?
GluA2 TARP mod: inactive

What do the screens show for `CCOC(=O)C1CCN(C(=O)Cc2csc(Nc3ccccc3)n2)CC1`?
GIRK2 act: inactive; GluA2 TARP mod: inactive

Results for CCOc1ccc(N2C(=O)/C(=C/c3ccc4c(c3)OCO4)SC2=S)cc1 ?
GluA2 TARP mod: inactive

How did COc1ccc(Cl)cc1S(=O)(=O)NCC1CCN(C(=O)Nc2ccc(F)cc2)CC1 do in these assays?
GIRK2 act: inactive; GluA2 TARP mod: active

What do the screens show for `CCc1c(C#N)c(SCCC(=O)NCc2ccc3c(c2)OCO3)nc2c1C(=O)CC(C)(C)C2`?
GIRK2 act: inactive; GluA2 TARP mod: inactive

How did COc1ccccc1S(=O)(=O)NCC(O)(c1ccco1)C1CC1 (stereo not given) do in these assays?
GIRK2 act: inactive; GluA2 TARP mod: inactive

Results for CC(C)S(=O)(=O)c1cccc(C(=O)Nc2nc3cc4c(cc3s2)OCO4)c1 ?
GIRK2 act: inactive; GluA2 TARP mod: inactive

Results for CCCNC(=O)Cn1nc2c(c1NC(=O)CCc1ccc(OC)cc1)CSC2 ?
GIRK2 act: inactive; GluA2 TARP mod: active

What do the screens show for `COc1ccc(OC)c(S(=O)(=O)Nc2ccc3c(c2)N(S(C)(=O)=O)CCC3)c1`?
GluA2 TARP mod: inactive

How did COc1ccc(S(=O)(=O)NCC(C)(O)CCSC)cc1Cl (stereo not given) do in these assays?
GIRK2 act: inactive; GluA2 TARP mod: active

Results for COC(=O)c1ccc(C(=O)NCCC(O)c2cccs2)cc1 (stereo not given) ?
GIRK2 act: inactive; GluA2 TARP mod: inactive

What do the screens show for `S=c1nc(-c2ccc(Br)cc2)n(Cc2ccco2)c2c1CCCC2`?
GluA2 TARP mod: active

Results for COc1ccc(S(=O)(=O)N2CCCCCC2)c(C)c1C ?
GluA2 TARP mod: inactive

What do the screens show for `Cc1nc2sc(C(c3ccc(F)cc3)N3CCC(Cc4ccccc4)CC3)c(O)n2n1` (stereo not given)?
GluA2 TARP mod: inactive

Results for COc1cc([N+](=O)[O-])ccc1NC(=O)c1ccc(=O)n(Cc2ccccc2Cl)c1 ?
GIRK2 act: inactive; GluA2 TARP mod: inactive

What do the screens show for `Cc1c(C)n2c3c(=O)n(CCN4CCCCC4)c(=O)n(C)c3nc2n1C1CCCC1`?
GIRK2 act: inactive; GluA2 TARP mod: inactive

Results for CCC(NCC(O)CN(c1c(C)cc(C)cc1C)S(C)(=O)=O)C(=O)O (stereo not given) ?
GIRK2 act: inactive; GluA2 TARP mod: inactive

What do the screens show for `COc1ccccc1-c1nnc(NC(=O)c2ccccc2)o1`?
GluA2 TARP mod: inactive

What do the screens show for `COc1cc(C(=O)N2c3ccccc3CC2C(N)=O)cc(OC)c1OC` (stereo not given)?
GIRK2 act: inactive; GluA2 TARP mod: inactive

Results for COc1ccc(-c2ccc(N3CCC(C(=O)N4CCN(C)CC4)CC3)nn2)cc1 ?
GIRK2 act: inactive; GluA2 TARP mod: inactive

What do the screens show for `O=S(=O)(c1ccc(F)cc1)N1CCN(c2ccc3nnc(-c4ccco4)n3n2)CC1`?
GIRK2 act: inactive; GluA2 TARP mod: active

What do the screens show for `Cc1ccc(NC(=O)c2ccc(C3Nc4ccccc4S(=O)(=O)N3)cc2)cc1Cl` (stereo not given)?
GluA2 TARP mod: inactive

How did O=C(Nc1cccc(C(F)(F)F)c1)c1ccc(S(=O)(=O)NCc2cccs2)o1 do in these assays?
GIRK2 act: inactive; GluA2 TARP mod: active

Results for Cc1cc(=O)[nH]c(-n2nc(-c3ccco3)cc2NC(=O)C2CC2)n1 ?
GIRK2 act: inactive; GluA2 TARP mod: active

What do the screens show for `COc1ccc(F)cc1S(=O)(=O)N1CCCCCC1`?
GluA2 TARP mod: inactive

Results for O=c1ccc(-c2cccs2)nn1CCNS(=O)(=O)CCOc1ccc(F)cc1 ?
GIRK2 act: inactive; GluA2 TARP mod: inactive

How did CS(=O)(=O)N1CCCCC1C(=O)Nc1nc(-c2cc3ccccc3oc2=O)cs1 (stereo not given) do in these assays?
GIRK2 act: inactive

How did O=S(=O)(/C=C/c1ccccc1)N1CCN(c2ccc3nnc(-c4ccco4)n3n2)CC1 do in these assays?
GIRK2 act: inactive; GluA2 TARP mod: active

Results for CCc1ccccc1-n1c(-c2ccccc2)cn2c3c(=O)n(CCOC)c(=O)n(C)c3nc12 ?
GluA2 TARP mod: active

What do the screens show for `COc1ccc(Cl)cc1C(=O)NCC(O)(c1cccs1)C1CC1` (stereo not given)?
GIRK2 act: inactive; GluA2 TARP mod: active

How did CC(CCc1ccccc1)NC(=O)Cc1csc(Nc2ccccc2)n1 (stereo not given) do in these assays?
GIRK2 act: inactive; GluA2 TARP mod: active

Results for COc1ccccc1OCCCn1c(C2CC(=O)N(c3ccc(F)cc3)C2)nc2ccccc21 (stereo not given) ?
GIRK2 act: inactive; GluA2 TARP mod: inactive

Results for CCN(C1CCCCC1)S(=O)(=O)c1cc(Cl)c(OC)cc1Cl ?
GluA2 TARP mod: inactive

How did O=C(Nc1ccccc1NC(=O)c1ccno1)c1ccccn1 do in these assays?
GIRK2 act: inactive

What do the screens show for `Cc1ccc(S(=O)(=O)Nc2ccc3c(c2)N(S(=O)(=O)c2ccc(C)cc2)CCC3)cc1`?
GIRK2 act: inactive; GluA2 TARP mod: inactive

How did COc1cc([N+](=O)[O-])ccc1NC(=O)c1ccc(=O)n(Cc2ccc(F)cc2)c1 do in these assays?
GIRK2 act: inactive; GluA2 TARP mod: active

How did CC(C)Cc1cnc2c(c1SCC(=O)N(C(C)C)C(C)C)c(=O)n(C)c(=O)n2C do in these assays?
GluA2 TARP mod: active

How did Cc1c(C)c(C)c(S(=O)(=O)NCCC(O)c2ccco2)c(C)c1C (stereo not given) do in these assays?
GIRK2 act: inactive; GluA2 TARP mod: active

Results for Cc1ccc(NC(=O)NCCOc2ccc3nnc(-c4ccccc4)n3n2)cc1C ?
GIRK2 act: inactive; GluA2 TARP mod: inactive

Results for COc1ccc(-c2nnc(NC(C)=O)o2)c(OC)c1 ?
GluA2 TARP mod: active

How did COc1cc(OC)c(NC(=O)CSC2=NC(C)(C)N=C2c2ccc(C)cc2)cc1Cl do in these assays?
GIRK2 act: inactive; GluA2 TARP mod: inactive

How did COc1cccc(NC(=O)CSc2ncc(-c3ccc(F)cc3)o2)c1 do in these assays?
GIRK2 act: inactive

What do the screens show for `CCCC(=O)NCc1cc(-c2nn(C)c(=O)c3ccccc23)ccc1OC`?
GluA2 TARP mod: inactive

What do the screens show for `Cc1nc2ccc(NC(=O)c3ccc(S(=O)(=O)C(C)C)cc3)cc2s1`?
GluA2 TARP mod: active

Results for CCNC(=O)C1Cc2ccccc2N1C(=O)COc1ccccc1F (stereo not given) ?
GIRK2 act: inactive; GluA2 TARP mod: inactive
